{
  "source": "PubChem BioAssay (EPA / NIEHS)",
  "note": "The source made the active and inactive calls. The calls were made as follows: active = hit-call score of the fitted dose curve at least 0.9, where 1 is the maximum; inconclusive = response in the unintended direction; inactive = score below 0.9.",
  "data": [
    {"tested_on": "DIO2 (gene 1734)", "assay": "CCTE_GLTED_hDIO2: CCTE's human Deiodinase 2 (DIO2) Inhibition Assay, Great Lakes Toxicology and Ecology Division (GLTED) Lab (AID 2284050)", "protocol": "CCTE_GLTED_hDIO2 is a cell-free, single-readout assay designed to test the inhibitory activity of chemicals toward human iodothyronine Deiodinase type 2 (DIO2) enzyme. Enzyme is incubated in presence of test chemical for 3 hours during which uninhibited enzyme liberates free iodide from substrate. Free iodide is measured in a second step using the Sandell-Kolthoff method.CCTE_GLTED_hDIO2 is the assay component measured from the CCTE_GLTED_hDIO2 assay. It is designed to make measurements of enzyme activity, a form of enzyme reporter, as detected with absorbance signals by spectrophotometry.Data from the assay component CCTE_GLTED_hDIO2 was analyzed into 1 assay endpoint. This assay endpoint, CCTE_GLTED_hDIO2, was analyzed in the positive analysis fitting direction relative to DMSO as the negative control and baseline of activity. Using a type of enzyme reporter, loss-of-signal activity can be used to understand changes in the enzymatic activity as they relate to the gene DIO2. Furthermore, this assay endpoint can be referred to as a primary readout, because the performed assay has only produced 1 assay endpoint. To generalize the intended target to other relatable targets, this assay endpoint is annotated to the 'deiodinase' intended target family, where the subfamily is 'deiodinase Type 2'.\nHuman deiodinase type 2 (hDIO2) assay, developed at Great Lakes Toxicology and Ecology Division (GLTED) within the EPA's Center for Computational Toxicology and Exposure (CCTE), is designed to test the chemicals' ability to inhibit DIO2. Assay is based on iodide release measured by the Sandell-Kolthoff method and is run in 96-well plate format with assay plates run in triplicate (n=3). The method used for the deiodinase assay was largely based on Renko et al. (2012, 2015). These works describe the utilization of the SK reaction to measure deiodinase-liberated iodide in a 96-well-plate format. The SK reaction is based on the reduction of the yellow-colored cerium IV to the non-colored cerium III by arsenic, with the rate of this reaction increased in the presence of iodide in a concentration-dependent manner (Sandell and Kolthoff, 1937). Iodinated test chemicals can interfere as competitive inhibitors, or if the stock chemical has contaminating free-iodide present. Other chemicals, e.g.: nitrite, iron, and thiocyanate can interfere with the Sandell-Kolthoff reaction (see Sandell and Kolthoff, 1937).", "values": [
      {"smiles": "C=C(C)C(=O)OCCOC1CC2CC1C1C=CCC21", "note": "(stereo unspecified)", "AC50": "13 µM (active)"},
      {"smiles": "CCc1cc(Cc2cc(CC)cc(C(C)(C)C)c2O)c(O)c(C(C)(C)C)c1", "AC50": "83.3 µM (active)"},
      {"smiles": "O=CCc1ccccc1", "outcome": "inactive"},
      {"smiles": "COc1ccc(N=Nc2cc(C)c(N=Nc3ccc(S(=O)(=O)O)cc3)cc2OC)cc1", "AC50": "100 µM (active)"},
      {"smiles": "C=C1CC[C@H](O)C/C1=C/C=C1\\CCC[C@]2(C)[C@@H]([C@H](C)/C=C/[C@H](C)C(C)C)CC[C@@H]12", "AC50": "19.8 µM (active)"},
      {"smiles": "CCCCCCCCCCCCCC(=O)OCC(O)CO", "note": "(stereo unspecified)", "AC50": "100 µM (active)"},
      {"smiles": "CCCCCCCCC=CCCCCCCCC1=NCCN1CCO", "AC50": "60.9 µM (active)"},
      {"smiles": "Oc1ccc2cc(SSc3ccc4cc(O)ccc4c3)ccc2c1", "AC50": "22.2 µM (active)"},
      {"smiles": "CCCCC(CC)COC(=O)c1ccc(O)cc1", "note": "(stereo unspecified)", "AC50": "82.5 µM (active)"},
      {"smiles": "CCOC(=O)[C@@H](C)Oc1ccc(Oc2nc3ccc(Cl)cc3o2)cc1", "AC50": "23.5 µM (active)"},
      {"smiles": "CCOc1ccc(N=Nc2ccc(C=Cc3ccc(N=Nc4ccc(OCC)cc4)cc3S(=O)(=O)O)c(S(=O)(=O)O)c2)cc1", "AC50": "43.9 µM (active)"},
      {"smiles": "CCCCCCCCCCCCCCN(CCO)CCO", "AC50": "39.9 µM (active)"},
      {"smiles": "Cc1cc(S(=O)(=O)O)ccc1N=Nc1c(O)ccc2ccccc12", "outcome": "inactive"},
      {"smiles": "CCCCCCCCCCCCN1CCCCCC1=O", "AC50": "116 µM (active)"},
      {"smiles": "CCCCCC(C=O)=Cc1ccccc1", "AC50": "62.6 µM (active)"},
      {"smiles": "CC(C)CCCCCCCCCCCCCCC(=O)O", "AC50": "100 µM (active)"}
    ]}
  ]
}
